# Assay results published in the supplement of paper PMC8975748.
# Counter-ions that a name gives are not always drawn.
# System: Saccharomyces cerevisiae BY4741 SeMeCo community
# Experiment: z-score of subpopulation abundance vs DMSO median, subpopulation auxotrophic for HL; higher = larger share of this subpopulation than in DMSO controls
# Conditions: 10 µM; 24 h; SM minimal medium; subpopulation (auxotrophy): HL
# Summary of the method: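 A community of Saccharomyces cerevisiae BY4741 was built from four plasmids that each restored one auxotrophy and encoded a distinct fluorescent protein. Pre-grown overnight to OD600 1.0 and diluted to 0.3, it was dispensed at 70 µl into 384-well plates acoustically predosed with library drugs for a final 10 µM, and grown 24 h in minimal SM medium. Cells were then paraformaldehyde-fixed and imaged by automated confocal microscopy. Thresholds and autofluorescence correction came from single-auxotroph fluorescent strains, and each subpopulation's abundance was scored as a z-score relative to the vehicle-well median.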
row,Structure (SMILES),z-score of subpopulation abundance
1,CC(C)Cc1ccc(C(C)C(=O)O)cc1 (stereo not given) [Ibuprofen],-0.54
2,Fc1ccc(C(c2ccc(F)cc2)N2CCN(C/C=C/c3ccccc3)CC2)cc1 [Flunarizine 2HCl],0.64
3,COCCCN1CCC(NC(=O)c2cc(Cl)c(N)c3c2OCC3)CC1 [Prucalopride Succinate],0.16
4,CCCCOc1ccc(CC(=O)NO)cc1 [Bufexamac],-0.85
5,NCC[C@H](O)C(=O)N[C@@H]1C[C@H](N)[C@@H](O[C@H]2O[C@H](CN)[C@@H](O)[C@H](O)[C@H]2O)[C@H](O)[C@H]1O[C@H]1O[C@H](CO)[C@@H](O)[C@H](N)[C@H]1O [Amikacin disulfate],-0.25
6,O=C(Nc1cc(Cl)cc(Cl)c1O)c1c(O)c(Cl)cc(Cl)c1Cl [Oxyclozanide],1.03
7,CCC(=O)NS(=O)(=O)c1ccc(-c2c(-c3ccccc3)noc2C)cc1 [Parecoxib Sodium],1.38
8,CN(CCN1CCC(OC(=O)Nc2ccccc2-c2ccccc2)CC1)C(=O)c1ccc(CN2CCC(C(N)=O)CC2)cc1 [Revefenacin],-0.32
9,Cc1nnc(NS(=O)(=O)c2ccc(N)cc2)s1 [Sulfamethizole],-0.84
10,CC1=CC[C@@](O)(C(C)C)CC1 [Terpinen-4-ol],-0.57
11,CS(=O)(=O)c1ccc([C@@H](O)[C@@H](CF)NC(=O)C(Cl)Cl)cc1 [Florfenicol],-0.56
12,Cn1c([N+](=O)[O-])cnc1COC(N)=O [Ronidazole],-0.38
13,CC(=O)OCC(COC(C)=O)OC(C)=O [Triacetin],-0.02
14,COc1ccc(Cl)cc1C(=O)NCCc1ccc(S(=O)(=O)NC(=O)NC2CCCCC2)cc1 [Glyburide (Glibenclamide)],1.09
15,O=C(Nc1c(Cl)cncc1Cl)c1ccc(OC(F)F)c(OCC2CC2)c1 [Roflumilast],-0.5
16,CCN(CC)CCOc1ccc2c(c1)C(=O)c1cc(OCCN(CC)CC)ccc1-2 [Tilorone dihydrochloride],-0.65
17,CN(C)[C@@H](CCOc1cccc2ccccc12)c1ccccc1 [Dapoxetine HCl],0.57
18,COc1cc(Cc2cnc(N)nc2N)cc(OC)c1OC [Trimethoprim],-0.46

row,Structure (SMILES),z-score of subpopulation abundance
1,OCCN1CCN(CCCN2c3ccccc3Sc3ccc(C(F)(F)F)cc32)CC1 [Fluphenazine dihydrochloride],1.51
2,CC(C)c1c(C(=O)Nc2ccccc2)c(-c2ccccc2)c(-c2ccc(F)cc2)n1CC[C@@H](O)C[C@@H](O)CC(=O)O [Atorvastatin],5.39
3,COc1ccc(C2CNC(=O)C2)cc1OC1CCCC1 (stereo not given) [Rolipram],-0.38
4,NNc1nncc2ccccc12 [Hydralazine HCl],-0.59
5,COCCOC(=O)C1=C(C)NC(C)=C(C(=O)OC(C)C)C1c1cccc([N+](=O)[O-])c1 (stereo not given) [Nimodipine],-0.61
6,CCOC(=O)C1=C(C)NC(C)=C(C(=O)OC)C1c1cccc([N+](=O)[O-])c1 (stereo not given) [Nitrendipine],-0.8
7,CCCN[C@H]1CCc2nc(N)sc2C1 [Pramipexole dihydrochloride],0.19
8,Cc1cc(C)nc(NS(=O)(=O)c2ccc(N)cc2)n1 [Sulfamethazine],-0.28
9,CC[C@H](C)C(=O)O[C@H]1C[C@@H](C)C=C2C=C[C@H](C)[C@H](CC[C@@H]3C[C@@H](O)CC(=O)O3)[C@H]21 [Lovastatin],0.97
10,CN1[C@@H]2CC[C@H]1C[C@@H](OC(c1ccccc1)c1ccccc1)C2 [Benztropine mesylate],0.19
11,CO/N=C(\C(=O)N[C@@H]1C(=O)N2C(C(=O)O)=C(CSc3nnnn3C)CS[C@H]12)c1csc(N)n1 [Cefmenoxime hydrochloride],-0.51
12,NCC[C@H](O)C(=O)N[C@@H]1C[C@H](N)[C@@H](O[C@H]2O[C@H](CN)[C@@H](O)[C@H](O)[C@H]2O)[C@H](O)[C@H]1O[C@H]1O[C@H](CO)[C@@H](O)[C@H](N)[C@H]1O [Amikacin hydrate],0.87
13,CO/N=C(\C(=O)N[C@@H]1C(=O)N2C(C(=O)O)=C(CSc3nc(C)c(CC(=O)O)s3)CS[C@H]12)c1csc(N)n1 [Cefodizime Sodium],-0.84
14,COc1ccc2c3c1O[C@H]1C[C@@H](O)C=C[C@@]31CCN(C)C2 [Galanthamine],0.83
15,CC[C@H](C)C(=O)O[C@H]1CCC=C2C=C[C@H](C)[C@H](CC[C@@H]3C[C@@H](O)CC(=O)O3)[C@H]21 [Mevastatin],0.72
16,CN1CCN(CCCN2c3ccccc3Sc3ccc(C(F)(F)F)cc32)CC1 [Trifluoperazine 2HCl],-0.59
17,O=C(Cn1ccnc1[N+](=O)[O-])NCc1ccccc1 [Benznidazole],0.08
